This is part of a sample that, as a whole, favours compounds with a hit. Of some 83,000 tested, about 20% had one in any assay.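 Note: values are percent growth. 100 is the growth of untreated cells, values between 100 and 0 indicate rising inhibition; between -100 and 0 indicates cell death.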 Active and inactive are the calls of the source. The calls were made as follows: active = growth percent below 10; inactive = the rest.
test system: PC-3 prostate; assay: NCI-60 one-dose screen, 48 h (100 = growth as untreated, 0 = no growth, -100 = all killed); conditions: 10 µM unless noted

Row | SMILES | growth
1 | [O-]/[N+](=C\c1ccccc1)CC1(O)CCCCC1 | 108% (inactive)
2 | CC(=O)O[C@H]1[C@H](CC#CC#CC[C@@H]2C[C@]3(C)[C@H]4CC=C5[C@H]6[C@@H](C)[C@H](C)CC[C@]6(C(=O)NCCCCCCCCN)CC[C@@]5(C)[C@]4(C)CC[C@H]3C(C)(C)[C@H]2OC(C)=O)C[C@]2(C)[C@H]3CC=C4[C@H]5[C@@H](C)[C@H](C)CC[C@]5(C(=O)NCCCCCCCCN)CC[C@@]4(C)[C@]3(C)CC[C@H]2C1(C)C | 92.8% (inactive)
3 | N#Cc1c(N)c(C(=O)c2ccc3c(c2)OCCO3)n2c1CCCC2 | 23% (inactive)
4 | Cc1c(O)c(=O)n(-c2ccccc2)n1C | 92% (inactive)
5 | COc1ccc2[nH]c(O)c(/C=c3/ccc4c(c3)N=C(c3ccc(C(F)(F)F)cc3)N=4)c2c1 | 43.1% (inactive)
6 | COc1ccc(/C=C/C(=O)c2ccc(NC(=O)CSc3nnc(-c4ccc(OC)cc4)n3-c3ccccc3)cc2)cc1 | 106% (inactive)
7 | N=C(N)c1ccc(-c2ccc(-c3cc(Cl)cc(Cl)c3)o2)nc1 | -29.7% (active)
8 | CN(C)c1ccc(N2Cc3ccccc3OC3=C2C(=O)c2c(O)ccc(O)c2C3=O)cn1 | -4.29% (active)
9 | COc1ccccc1/C=N\NC(=S)Nc1ccc(F)cc1 | 83% (inactive)
10 | FC(F)(F)C1=NNC(c2ccc3ccccc3c2)=NN1 | 109% (inactive)
11 | CCCC(CCC)NCC(O)c1cc(-c2ccc(C(F)(F)F)cc2)nc(C(F)(F)F)c1 (configuration not stated) | -47.3% (active)
12 | CCOC(=O)c1c(NC(=O)c2ccccc2)sc2c(O)c(CN(CC)CC)ccc12 | 22.8% (inactive)

— PubChem BioAssay (NCI)
